Sm TGR block = inhibitors of Schistosoma mansoni thioredoxin glutathione reductase. purified TGR, DTNB reduction, TNB absorbance 405 nm. Potency, µM (doses to about 114 µM), without a hit: at the top dose activity change, negative = inhibition, hits mostly inhibitors. 3% of 360,000 active. AID 485364; further: potency means the concentration at half of the fitted maximal effect; on the % scale 0 is the no-effect control and ±100 the full control effect; nearly all actives have a fitted effect of over 60% in size
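Kinetic colorimetric format: TGR-catalysed, NADPH-driven DTNB reduction monitored via TNB absorbance. Enzyme dispensed at 20 nM; compound exposure 15 min at room temperature before reaction start.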
Cycloheximide cs = counter-screen for Shiga toxin inhibitors: cycloheximide protein synthesis inhibition; cell reporter, cycloheximide protein synthesis inhibition counterscreen; max response, %; 12% of 300,000 active; AID 2314; in the data active means max response mostly above about 13%, no sharp cut-off; inactive means mostly below about 14%; further: read at 38.3 µM for the half of the compounds with a filed dose; 0% is about no effect
Giardia FBPA inh-1 = Giardia lamblia aldolase inhibition | A8B2U2 | purified Giardia FBPA | Potency, µM (doses to about 59.6 µM), for inactives: top-dose activity, negative = inhibition, most hits filed as inhibitors | 0.71% of 290,000 active | AID 2451; further: potency means the concentration at half of the fitted maximal effect; on the % scale 0 is the no-effect control and ±100 the full control effect; nearly all actives have a fitted effect of over 55% in size
Target sequence (A8B2U2 whole entry, looked up): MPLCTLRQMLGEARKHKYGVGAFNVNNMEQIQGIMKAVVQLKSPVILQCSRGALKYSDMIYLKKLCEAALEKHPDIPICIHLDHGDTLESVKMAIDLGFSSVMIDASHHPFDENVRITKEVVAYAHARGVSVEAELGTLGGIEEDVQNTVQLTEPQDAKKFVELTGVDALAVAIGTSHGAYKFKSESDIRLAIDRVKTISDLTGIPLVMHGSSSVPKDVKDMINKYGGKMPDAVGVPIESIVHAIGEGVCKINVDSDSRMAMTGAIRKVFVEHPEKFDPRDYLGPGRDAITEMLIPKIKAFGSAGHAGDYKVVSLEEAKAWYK
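Giardia FBPA (40 nM reagent) was preincubated 10 min at RT with compound (up to 57.5 uM final), then substrate plus GAPDH/TPI/NAD/arsenate coupling system with diaphorase/resazurin was added; resorufin fluorescence (525/598 nm) was read after 20 min.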
Shiga toxin inh = inhibitors of Shiga toxin in Vero cells | Vero cells, Shiga toxin protein synthesis inhibition reporter | inhibition, % at 38.7 µM | 9.2% of 290,000 active | AID 2315; in the data active means inhibition mostly above about 28%, no sharp cut-off; inactive means mostly below about 43%; further: 0% is about no effect
Tb PYK inh = blocks Trypanosoma brucei pyruvate kinase; TbPYK enzyme, Kinase-Glo Plus ATP luminescence, 45 min; Potency, µM (titrated, usually from 76.8 µM), inactives show at the top dose activity, negative = inhibition, actives largely listed as inhibitors; 0.12% of 410,000 active; AID 624173; further: potency means the concentration at half of the fitted maximal effect; on the % scale 0 is the no-effect control and ±100 the full control effect; nearly all actives have a fitted effect of over 50% in size
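Glycolytic pyruvate kinase of T. brucei was incubated with substrate, test compound and 130 uM ADP for 45 minutes at room temperature. Luminescent Kinase-Glo Plus signal was measured after 10 minutes.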
LmPK inhibitor = LmPK (Leishmania mexicana) enzyme inhibition | Q27686 | purified LmPK, Kinase-Glo ATP luminescence, 1 h | Potency, µM (series often up to 57.5 µM), without a hit: top-dose activity change, negative = inhibition, hits mostly inhibitors | 0.37% of 290,000 active | AID 1721; further: potency means the concentration at half of the fitted maximal effect; on the % scale 0 is the no-effect control and ±100 the full control effect
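Pyruvate kinase activity monitored as ATP production (luciferase luminescence). Conditions: 0.1 nM enzyme, 0.5 mM PEP, 0.1 mM ADP, 1 h, RT; normalized against uninhibited and no-enzyme wells.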
Giardia growth = blocks growth of Giardia lamblia trophozoites | 5% of 1,500 active | Giardia lamblia trophozoite growth inhibition | shares compounds with Giardia FBPA inh-1 | Potency, µM (series often up to 57.5 µM), inactives show at the top dose activity change, negative = inhibition, hits mostly inhibitors;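 further: potency means the concentration at half of the fitted maximal effect; trophozoites exposed to compound for 48 h at 37 °C; on the % scale 0 is the no-effect control and ±100 the full control effect; nearly all actives have a fitted effect of over 70% in size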
Mammal cell tox = counter-screen for Giardia aldolase inhibitors: mammalian cell toxicity; shares compounds with Giardia FBPA inh-1; mammalian cell viability counter-screen, qHTS; Potency, µM (series often up to 57.5 µM), for the others: at the top dose viability change, negative = toxicity, actives largely listed as inhibitors; 4% of 1,500 active;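 further: Chinese hamster ovary cells used as mammalian cytotoxicity surrogate; viability measured as cellular ATP by luminescence; potency means the concentration at half of the fitted maximal effect; compound exposure lasted 48 h before reading; on the % scale 0 is the no-effect control and ±100 the full control effect; nearly all actives have a fitted effect of over 60% in size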
Giardia FBPA inh-2 = confirmation of Giardia fructose-bisphosphate aldolase inhibitors | shares compounds with Giardia FBPA inh-1 | purified Giardia aldolase enzyme activity, qHTS | Potency, µM (highest dose often 57.5 µM), for the others: at the top dose activity change, negative = inhibition, actives largely listed as inhibitors | 5% of 1,500 active | AID 2787; further: potency means the concentration at half of the fitted maximal effect; on the % scale 0 is the no-effect control and ±100 the full control effect; nearly all actives have a fitted effect of over 45% in size
Rabbit FBPA inh = blocks rabbit muscle aldolase in Giardia aldolase selectivity test. shares compounds with Giardia FBPA inh-1. Rabbit muscle FBPA enzyme inhibition, selectivity counter-screen. Potency, µM (highest dose often 57.5 µM), without a hit: at the top dose activity, negative = inhibition, most hits filed as inhibitors. 4% of 1,500 active. AID 2794; further: potency means the concentration at half of the fitted maximal effect; on the % scale 0 is the no-effect control and ±100 the full control effect; nearly all actives have a fitted effect of over 60% in size
Target sequence (P00883 whole entry, looked up): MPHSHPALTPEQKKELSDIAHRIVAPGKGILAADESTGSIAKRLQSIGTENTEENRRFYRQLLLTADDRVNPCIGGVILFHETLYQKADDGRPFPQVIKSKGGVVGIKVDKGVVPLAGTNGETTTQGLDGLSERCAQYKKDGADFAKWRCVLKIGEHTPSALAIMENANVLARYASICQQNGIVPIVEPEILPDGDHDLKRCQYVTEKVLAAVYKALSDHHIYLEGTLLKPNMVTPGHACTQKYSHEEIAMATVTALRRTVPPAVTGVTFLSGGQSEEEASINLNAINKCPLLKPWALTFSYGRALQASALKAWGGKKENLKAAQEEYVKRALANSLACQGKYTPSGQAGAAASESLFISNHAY
GAPDH coupling = counter-screen for Giardia aldolase inhibitors: GAPDH coupling enzyme. 6% of 1,500 active. AID 2795. Potency, µM (series often up to 57.5 µM), inactives show at the top dose activity change, negative = inhibition, usual class: inhibitors. GAPDH coupling enzyme counterscreen, biochemical, qHTS. shares compounds with Giardia FBPA inh-1; further: potency means the concentration at half of the fitted maximal effect; on the % scale 0 is the no-effect control and ±100 the full control effect; nearly all actives have a fitted effect of over 55% in size
The depositor's hits bear a star; [ ] = dose if it differs, or a comment. The entries come from a sample that favours hits as a whole. Unless noted, the call rests on the fitted dose curve; in most records, active means well fitted curve in the direction sought with a large enough effect; inconclusive means small, poorly fitted or top-dose-only effect, or another doubt; inactive means no such curve, though single readings can be large; an effect the other way counts as inactive or inconclusive.

CCCn1c(-c2ccc(F)cc2)nc2c(NCCN3CCCCC3)nc(C)nc21 was read as Giardia FBPA inh-1 2%.
For Cc1ccc(O)c(N=Cc2cccs2)c1 the results were Sm TGR block 1%, Cycloheximide cs 29*, Giardia FBPA inh-1 20µM*, Shiga toxin inh 38*, Tb PYK inh 3%, LmPK inhibitor 1%, Giardia growth 3%, Mammal cell tox 13%, Giardia FBPA inh-2 35µM*, Rabbit FBPA inh 40µM* and GAPDH coupling 50µM*.
For CCCCCC(=O)Nc1cccc(C2=NOC3(C2)C[C@H](C(N)=O)N(C(=O)CC#N)C3)c1 (stereo partly drawn) the results were Sm TGR block 0%, Cycloheximide cs -6, Giardia FBPA inh-1 -21%, Shiga toxin inh 2 and LmPK inhibitor -1%.
`CCCCOc1ccc(C(=O)Nc2nc3c(s2)CC(C)CC3)cc1` (stereo not drawn) gave Sm TGR block -1% and Tb PYK inh -6%.
For O=C(CSc1ncc2c(n1)-c1cc(Cl)ccc1N(Cc1ccccc1)S2(=O)=O)NCc1ccccc1 the results were Sm TGR block 3% and Tb PYK inh -2%.
Cc1ccc(C(=O)NC2CCC(C)CC2)s1 (stereo not drawn) was read as Sm TGR block 1% and Tb PYK inh -1%.
C/C(CC1CC(C)(C)OC1=O)=N\NC(N)=S (stereo not drawn) was read as Sm TGR block 3%, Cycloheximide cs 2, Giardia FBPA inh-1 20µM*, Shiga toxin inh 29, Tb PYK inh -2%, LmPK inhibitor 1%, Giardia growth -29%, Mammal cell tox -12%, Giardia FBPA inh-2 5%, Rabbit FBPA inh 5% and GAPDH coupling 3%.
For CC1=NN(C(N)=S)C(=O)C1N=Nc1cccc(C(=O)O)c1 (stereo not drawn) the results were Sm TGR block -17%, Cycloheximide cs 0, Giardia FBPA inh-1 inconclusive, Shiga toxin inh 10, Tb PYK inh -8%, LmPK inhibitor -2%, Giardia growth -15%[38.3 µM], Mammal cell tox -2%, Giardia FBPA inh-2 -16%, Rabbit FBPA inh -12% and GAPDH coupling -8%.
For CC(=O)/C(=N\Nc1ccccc1)Sc1nncn1C the results were Sm TGR block -2%, Cycloheximide cs -4, Giardia FBPA inh-1 3.5µM*, Shiga toxin inh 6, Tb PYK inh inconclusive, LmPK inhibitor -13%, Giardia growth 17%[10.4 µM], Mammal cell tox -1%, Giardia FBPA inh-2 3%, Rabbit FBPA inh -4% and GAPDH coupling 3%.
Screening CCOC(=O)c1cnc(-c2ccc(C(F)(F)F)cn2)[nH]c1=O returned Sm TGR block inconclusive, Cycloheximide cs 3, Giardia FBPA inh-1 5µM*, Shiga toxin inh -3, Tb PYK inh -7%, LmPK inhibitor 1%, Giardia growth inconclusive, Mammal cell tox -7%, Giardia FBPA inh-2 -6%, Rabbit FBPA inh -9% and GAPDH coupling -10%.
`COc1ccc(NC(=O)CNS(=O)(=O)c2cccs2)cc1` gave Sm TGR block -5%, Cycloheximide cs 17, Giardia FBPA inh-1 3%, Shiga toxin inh 6, Tb PYK inh 3% and LmPK inhibitor 3%.
COc1cc(S(=O)(=O)NCCN2CCOCC2)ccc1-n1cnnn1 was read as Sm TGR block 3%, Cycloheximide cs 1, Giardia FBPA inh-1 18µM*, Shiga toxin inh 47, Tb PYK inh 5%, LmPK inhibitor -10%, Giardia growth 4%[10.4 µM], Mammal cell tox 3%, Giardia FBPA inh-2 -1%, Rabbit FBPA inh 13% and GAPDH coupling 5%.
`Fc1ccc(CSc2nncn3c2cc2occc23)c(Cl)c1` gave Sm TGR block -2% and Tb PYK inh 0%.
`CCc1cccc(C)c1Nc1c(-c2cccc(O)c2)nc2nc(C)cc(C)n12` gave Sm TGR block -5% and Tb PYK inh -1%.
Clc1ccccc1-c1nc(N/N=C/c2cccnc2)c2ccccc2n1 was read as Sm TGR block -24%, Cycloheximide cs -5, Giardia FBPA inh-1 4%, Shiga toxin inh -17, Tb PYK inh -3% and LmPK inhibitor 2%.
Screening CC(=O)N1CCN(C(=S)NC(=O)c2c(-c3ccccc3Cl)noc2C)CC1 returned Sm TGR block -1%, Cycloheximide cs -1, Giardia FBPA inh-1 16µM*, Shiga toxin inh 15, Tb PYK inh -15%, LmPK inhibitor 2%, Giardia growth 0%[10.4 µM], Mammal cell tox 0%, Giardia FBPA inh-2 -3%, Rabbit FBPA inh 9% and GAPDH coupling 2%.
CC(=O)NC(c1ccccc1)c1cc([N+](=O)[O-])c2cccnc2c1O (stereo not drawn) was read as Sm TGR block -9%, Cycloheximide cs -2, Giardia FBPA inh-1 20µM*, Shiga toxin inh 16, Tb PYK inh -18%, LmPK inhibitor -1%, Giardia growth 18µM*, Mammal cell tox inconclusive, Giardia FBPA inh-2 3.2µM*, Rabbit FBPA inh inconclusive and GAPDH coupling 13µM*.
Screening Cc1ccccc1-c1nc2cc(NC(=O)Cc3ccc(Cl)cc3)ccc2o1 returned Sm TGR block -1% and Tb PYK inh -6%.
For O=S1(=O)N=C(N/N=C/c2cccs2)c2ccccc21 the results were Sm TGR block 0%, Cycloheximide cs -1, Giardia FBPA inh-1 2µM*, Shiga toxin inh -2, Tb PYK inh -4%, LmPK inhibitor -2%, Giardia growth -3%[38.3 µM], Mammal cell tox -5%, Giardia FBPA inh-2 1%, Rabbit FBPA inh 12% and GAPDH coupling 4%.
Screening COc1cc(-c2cc(C(=O)Nc3ccc(O)cc3)c3ccccc3n2)cc(OC)c1OC returned Sm TGR block 8%, Cycloheximide cs -2, Giardia FBPA inh-1 -8%, Shiga toxin inh -8, Tb PYK inh -18% and LmPK inhibitor 7%.

Source: PubChem BioAssay (National Center for Advancing Translational Sciences (NCATS))
